# Test results published in PubChem BioAssay AID449762 (Southern Research Specialized Biocontainment Screening …, 2010).
# Screen size: about 330,000 compounds; about 1,900 (0.58%) were called active. Roughly 4% stayed inconclusive and do not appear here. Rule as the data show it: inconclusive = inhibition above about 70% without an active follow-up result; inactive = below that. Only a sample is shown. Potency and affinity values are given separately.
# Assay: M. tuberculosis growth inhibition, HTS (AID 449762);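 also: bacterial growth assessed after seven days of incubation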
# Conditions: M. tuberculosis H37Rv growth inhibition, 7H9 media; at 25 µM; stronger effect = higher value
row,SMILES,inhibition
1,Cc1ccc(S(=O)(=O)NNC(=O)CCC(=O)Nc2ccc(C)cc2C)cc1,5.58% (inactive)
2,COc1cc(SC)ccc1C(=O)OCC(=O)NC1CCCCC1,-4.21% (inactive)
3,CCCCCCC1CC(CC(=O)Nc2ccc([N+](=O)[O-])cc2)C(=O)O1 (stereo not given),5.26% (inactive)
4,CCCCCC1CC(CC(=O)Nc2ccc([N+](=O)[O-])cc2)C(=O)O1 (stereo not given),68.8% (inactive)
5,O=C(CCNS(=O)(=O)c1ccc(F)c(Cl)c1)NCc1ccccc1F,-9.24% (inactive)
6,O=C(COC(=O)Cc1ccsc1)NCc1ccc(Cl)cc1,8.12% (inactive)
7,Cc1cc(C)c(C(=O)CC(=O)c2ccccc2Cl)c(O)c1,6.33% (inactive)
8,Cc1cccc(C(=O)CC(=O)c2cc(Cl)ccc2O)c1,0.28% (inactive)
9,Cc1ccc(-c2nnc(SCC(=O)N/N=C/c3c(C)nn(-c4ccccc4)c3C)n2-c2ccc(C)cc2)cc1,5.96% (inactive)
10,CCCN1CCN(CC(O)COC(c2ccc(OC)cc2)c2ccc(OC)cc2)CC1 (stereo not given),6.36% (inactive)
11,COc1ccc(CCN(C)CC(O)COC(c2ccc(F)cc2)c2ccc(F)cc2)cc1OC (stereo not given),6.55% (inactive)
12,O=C(NN1CC(C(=O)OCc2ccc(Cl)cc2Cl)CC1=O)c1ccccc1 (stereo not given),-12% (inactive)
13,O=C(c1ccc(C(=O)N2CCN(c3ccccc3F)CC2)nc1)N1CCN(c2ccccc2F)CC1,-7.27% (inactive)
14,CC1(OC(=O)c2cccs2)C(=O)C=C2C=C(c3ccsc3)OC=C2C1=O (stereo not given),-0.64% (inactive)
15,O=C(Nc1ccc(Cn2ccnc2)cc1)c1cccc(C(F)(F)F)c1,7.08% (inactive)
16,O=C(CSC1CCCCC1)Nc1nccs1,-8.08% (inactive)
17,CC(C)C(=O)Nc1ncc(Cc2ccccc2Cl)s1,-0.61% (inactive)
18,O=C(Nc1ncc(Cc2ccccc2Cl)s1)c1ccc([N+](=O)[O-])cc1,10.6% (inactive)
19,COc1ccc(C(=O)OCC(=O)Nc2c(C)cccc2C)cc1,0.88% (inactive)
20,CC1CCCC(NC(=O)CSC2=Nc3ccccc3C3CC=NN23)C1C (stereo not given),11.7% (inactive)
21,Cc1cc(C)n(-c2nc(NCCCN(C)C)c3c4c(sc3n2)CCCC4)n1,9.07% (inactive)
22,Cc1cc(C)n(-c2nc(NCCO)c3c4c(sc3n2)CCCC4)n1,10.4% (inactive)
23,CN1CCN(/N=C/c2ccc(Br)cc2)CC1,2.12% (inactive)

row,SMILES,inhibition
1,O=C(NN=Cc1cccc([N+](=O)[O-])c1)c1cc(-c2cccnc2)nc2ccccc12,5.59% (inactive)
2,CC1=CC(=O)C(C(C)C)=CC1=NC(=O)c1ccc(C)cc1,3.21% (inactive)
3,CC1=CC(=O)C(C(C)C)=C/C1=N/OC(=O)c1cccc([N+](=O)[O-])c1,-5.41% (inactive)
4,CCCOc1ccc(-c2csc3ncn(Cc4ccc(C(=O)O)cc4)c(=O)c23)cc1,11.8% (inactive)
5,CC1CCc2nc(/C(C#N)=C/c3ccncc3)sc2C1 (stereo not given),17.6% (inactive)
6,COc1cc(/C=C(\C#N)c2nc3c(s2)CCCC3)ccc1O,67.9% (inactive)
7,O=C(NCCC(=O)N1CCN(c2ccccn2)CC1)c1ccc(Cl)cc1,9.44% (inactive)
8,CC1(C)Cc2c(cnn2-c2ccccc2)C(=O)/C1=N\NC(=O)c1ccccc1O,0.99% (inactive)
9,CC1(C)Cc2c(cnn2-c2ccccc2)C(=O)/C1=N\NC(=O)c1ccccc1,6.2% (inactive)
10,COc1cccc(C2CC(c3ccc(Br)cc3)=NN2C(=O)c2ccncc2)c1OC (stereo not given),10.4% (inactive)
11,C=C1CCC[C@]2(C)C[C@H]3OC(=O)C(CNCC(C)C)[C@H]3CC12 (stereo not given in full),-0.86% (inactive)
12,C=C1CCC[C@]2(C)C[C@H]3OC(=O)C(CNC(C)CC)[C@H]3CC12 (stereo not given in full),7.33% (inactive)
13,CN(C)C(=O)c1ccc(Cl)cc1[N+](=O)[O-],-3.01% (inactive)
14,COc1ccc(S(=O)(=O)N(C)C[C@H]2Oc3c(NC(=O)NC(C)C)cccc3C(=O)N([C@H](C)CO)C[C@@H]2C)cc1,-6.16% (inactive)
15,O=c1c2ccccc2nc2c3ccccc3c(NCCN3CCOCC3)nn12,7.65% (inactive)
16,c1ccc(-c2csc3ncnc(NCCCN4CCOCC4)c23)cc1,0.1% (inactive)
17,COc1cccc(CNS(=O)(=O)c2c(C(=O)N3CCCC3)c(C)n(C)c2C)c1,3.63% (inactive)
18,COc1ccc(N2CC(C)Cn3c2nc2c3c(=O)[nH]c(=O)n2C)cc1 (stereo not given),-7.69% (inactive)
19,NC(=O)c1c(NC(=O)CSc2nnc(Cc3ccccc3)n2Cc2ccco2)sc2c1CCC2,55.7% (inactive)
20,CC(=O)OCC1OC(n2ccc3ccccc32)C(OC(C)=O)C(OC(C)=O)C1OC(C)=O (stereo not given),-6.94% (inactive)
21,O=C(CN1CCN(S(=O)(=O)c2ccc(F)cc2)CC1)Nc1ccc(Cl)c(C(F)(F)F)c1,3.5% (inactive)
22,CC(=O)c1cccc(OCC(=O)N2CCN(CC(=O)Nc3cccc(F)c3)CC2)c1,-12.4% (inactive)
23,CCOc1ccccc1NC(=O)c1sc2nc(C)nc(N3CCOCC3)c2c1C,10.4% (inactive)

row,SMILES,inhibition
1,COc1ccc(NC(=O)c2sc3nc(C)nc(N4CCOCC4)c3c2C)c(OC)c1,-1.8% (inactive)
2,CC(C)(C)OC(=O)C[C@H]1C/C=C\C[C@H](CC(=O)N(CCO)Cc2ccccc2)C(=O)N[C@@H](c2ccccc2)COC1=O,-6.06% (inactive)
3,COc1ccc(OC)c(NS(=O)(=O)Cc2ccccc2)c1,-14.1% (inactive)
4,Cc1cc(=O)oc2c(C)c(OC(C)C(=O)NCC3CCC(C(=O)O)CC3)ccc12 (stereo not given),1.04% (inactive)
5,Cn1ncc(Cl)c1C(=O)Nc1nnc(C2CC2)s1,-2.94% (inactive)
6,N#CCCN(C(=O)COC(=O)Cc1c[nH]c2ccccc12)c1ccccc1,1.58% (inactive)
7,N#CCCN(C(=O)COC(=O)CCc1nc2ccccc2c(=O)[nH]1)c1ccc(F)cc1,-3.42% (inactive)
8,COc1ccc(NC(=O)C2CCN(S(C)(=O)=O)CC2)cc1,-4.9% (inactive)
9,O=C(CC1SC(=NCC2CCCO2)NC1=O)Nc1cccc2ccccc12 (stereo not given),6.34% (inactive)
10,CC(Oc1ccc(Br)cc1)C(=O)NCC(C)(C)N1CCOCC1 (stereo not given),4.22% (inactive)
11,COc1cccc(CC(=O)N2CCN(c3ccccc3[N+](=O)[O-])CC2)c1,5.35% (inactive)
12,COc1ccc(-c2ccc(-c3noc(C)n3)c(OC)n2)cc1,5.33% (inactive)
13,CCc1nc(-c2ccc(-c3ccc(OC)cc3)nc2OC)no1,68.2% (inactive)
14,COc1cc(OC)cc(OCC(O)Cn2ccnc2)c1 (stereo not given),7.96% (inactive)
15,CCC(CC)C(=O)Nc1cc(C(=O)NCCc2ccccc2)ccc1Cl,1.26% (inactive)
16,Cc1ccc(NC(=O)CN2C(=O)NC(Cc3ccccc3)C2=O)c(Br)c1 (stereo not given),-0.06% (inactive)
17,Cc1ccc(SCCC(=O)OC(C(=O)NC(N)=O)C(C)C)cc1 (stereo not given),-4.48% (inactive)
18,CSCC[C@H](NC(=O)c1nn(C)c(=O)c2ccccc12)c1nc2ccccc2[nH]1,-4.72% (inactive)
19,Cn1nc(C(=O)Nc2ccccc2N2CCCC2)c2ccccc2c1=O,54.7% (inactive)
20,CCCn1nc(C(=O)Nc2cc(C(=O)OC)ccc2C)c2ccccc2c1=O,3.29% (inactive)
21,CCn1nc(C(=O)N[C@@H](CCSC)c2nc3ccccc3[nH]2)c2ccccc2c1=O,1.2% (inactive)
22,CCCn1nc(C(=O)NNC(=O)c2ccc(OC(F)F)cc2)c2ccccc2c1=O,3.96% (inactive)
23,CCCCn1nc(C(=O)NCc2ccccc2CN2CCCC2)c2ccccc2c1=O,-5.37% (inactive)

row,SMILES,inhibition
1,C/C(=N\NC(=O)CNC(=O)C1COc2ccccc2O1)c1ccc(Cl)cc1 (stereo not given),1.09% (inactive)
2,COc1ccc(/C=C/C(=O)OCC(=O)Nc2ccc(Cl)cn2)cc1,10.3% (inactive)
3,CN1CC[n+]2cnc3ccccc3c21,-2.8% (inactive)
4,CC1(C)CC(NC(=O)C2CCN(S(=O)(=O)c3ccccc3C(F)(F)F)CC2)CC(C)(C)N1,-16.1% (inactive)
5,COc1ccccc1C(=O)COC(=O)Cn1nc(C)c([N+](=O)[O-])c1C,-2.3% (inactive)
6,CCc1cc(=O)oc2c3c(cc(OCC(=O)NCCN4CCOCC4)c12)OC(C)(C)CC3,-4.22% (inactive)
7,c1ccc(-n2ccnc2)cc1,62.1% (inactive)
8,c1ccc(-c2nc(-n3ccnc3)nc(-n3ccnc3)n2)cc1,22.2% (inactive)
9,c1ccc(Cn2cc(-c3cccnc3)cn2)cc1,7.26% (inactive)
10,Nc1cc(C(F)(F)F)cc([N+](=O)[O-])c1N,18% (inactive)
11,CCCOP(=O)(O)c1c([N+](=O)[O-])cc(C(F)(F)F)cc1[N+](=O)[O-] (tested in a mixture with another compound),-2.65% (inactive)
12,COC(=O)c1ccc(CNC(=O)C2CCC(=O)N(CCCc3ccccc3)C2)cc1 (stereo not given),-9.71% (inactive)
13,O=C(NC1CCCC1)c1ccccc1-c1ccccc1,64.1% (inactive)
14,O=C(NC1CCCCCCC1)c1ccccc1O,6.43% (inactive)
15,CN(Cc1ccccc1)S(=O)(=O)c1cccc2nsnc12,-5.13% (inactive)
16,COC(=O)[C@@H](NC(=O)O[C@@H]1C(=O)c2cc(Br)ccc2O[C@H]1c1cccc(OC)c1)C(C)C,8.75% (inactive)
17,COc1ccc2c(c1)O[C@@H](c1cccc(C(F)(F)F)c1)[C@H](OC(=O)NCCc1ccc(OC)c(OC)c1)C2=O,8.51% (inactive)
18,Cc1cc(=O)oc2cc(NC(=S)NNC(=O)c3c(Cl)cnn3C)ccc12,-1.94% (inactive)
19,CCN(CC)C(=O)c1ccccc1NS(C)(=O)=O,-4.74% (inactive)
20,CCNC(=O)CSc1nnc(-c2cccs2)o1,17% (inactive)
21,C=CCNC(=O)CSc1nnc(-c2cccs2)o1,2.45% (inactive)
